# Data taken from the supplement of paper PMC8728848.
# About 410 targets per protein were measured; listed, in parts, are those with the strongest signals and a random draw of the rest.
# B1: SspB A3vp1 (Streptococcus gordonii), Q54186 (protein)
# chain: MTNEADYQAKLAAYQTELARVQKANADAKATYEKAVEDNKAKNAAIKAENEEIKQRNAVAKTDYEAKLAKYEADLAKYKKEFAAYTAALAEAESKKKQDGYLSEPRSQSLNFKSEPNAIRTIDSSVHQYGQQELDALVKSWGISPTNPDRKKSRAYSYFNAINSNNTYAKLVLEKDKPVDVTYTGLKNSSFNGKKISKVVYTYTLKETGFNDGTKMTMFASSDPTVTAWYNDYFTSTNINVKVKFYDEEGQLMNLTGGLVNFSSLNRGNGSGAIDKDAIESVRNFNGRYIPISGSSIKIHENNSAYADSSNAEKSLGARWNTSEWDTTSSPNNWYGAIVGEITQSEISFNMASSKSGNIWFAFNSNINAIGVPTKPVAPTAPTQPMYETEKPLEPAPVAPSYENEPTPPVKTPDQPEPSKPAAALEHHHHHH
# Tests used:
# Assay in all cases: glycan array binding signal (z-score within array); higher = stronger binding
# Settings in all cases: glycan notation: IUPAC condensed, linker removed
# Gal3S(b1-3)GalNAc = target: Gal3S(b1-3)GalNAc
# How it was run: (§1)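 Negative Z-scores can be read as non-binding. The Z-score is calculated within each array and then averaged across arrays of one protein sequence at different concentrations or buffers and across linkers. Arrays, 3228 in all, were curated from the Consortium for Functional Glycomics database and kept only where the protein sequence was available.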
# Gal3S6S(b1-4)GlcNAc = target: Gal3S6S(b1-4)GlcNAc
# How it was run: as §1
# Gal4S(b1-4)GlcNAc = target: Gal4S(b1-4)GlcNAc
# How it was run: as §1
# Gal6S(b1-4)GlcNAc = target: Gal6S(b1-4)GlcNAc
# How it was run: as §1
# GalNAc(b1-3)Gal = target: GalNAc(b1-3)Gal
# How it was run: as §1
# [1] = target: GalNAc(b1-3)Gal(a1-6)Gal(b1-4)Glc
# How it was run: as §1
# GalNAc6S(b1-4)GlcNAc = target: GalNAc6S(b1-4)GlcNAc
# How it was run: as §1
# [2] = target: Glc(a1-4)Glc(a1-4)Glc(a1-4)Glc
# How it was run: as §1
# [3] = target: GlcA3S(b1-3)Gal(b1-4)GlcNAc(b1-2)Man
# How it was run: as §1
# [4] = target: GlcNAc(a1-3)Gal(b1-4)GlcNAc
# How it was run: as §1
# [5] = target: GlcNAc(a1-4)Gal(b1-4)GlcNAc
# How it was run: as §1
# [6] = target: GlcNAc(b1-2)[GlcNAc(b1-6)]Man(a1-6)[GlcNAc(b1-4)][GlcNAc(b1-2)Man(a1-3)]Man(b1-4)GlcNAc(b1-4)GlcNAc
# How it was run: as §1
# GlcNAc(b1-3)Fuc = target: GlcNAc(b1-3)Fuc
# How it was run: as §1
# [7] = target: GlcNAc(b1-3)Gal(b1-4)GlcNAc(b1-3)Gal(b1-4)GlcNAc(b1-2)Man(a1-3)[GlcNAc(b1-3)Gal(b1-4)GlcNAc(b1-3)Gal(b1-4)GlcNAc(b1-2)Man(a1-6)]Man(b1-4)GlcNAc(b1-4)[Fuc(a1-6)]GlcNAc
# How it was run: as §1
# [8] = target: GlcNAc(b1-3)Gal(b1-4)GlcNAc(b1-3)Gal(b1-4)GlcNAc(b1-3)Gal(b1-4)GlcNAc(b1-2)[GlcNAc(b1-3)Gal(b1-4)GlcNAc(b1-3)Gal(b1-4)GlcNAc(b1-3)Gal(b1-4)GlcNAc(b1-6)]Man(a1-6)[GlcNAc(b1-3)Gal(b1-4)GlcNAc(b1-3)Gal(b1-4)GlcNAc(b1-3)Gal(b1-4)GlcNAc(b1-2)Man(a1-3)]Man(b1-4)GlcNAc(b1-4)[Fuc(a1-6)]GlcNAc
# How it was run: as §1
# Kdn(a2-3)Gal(b1-3)GlcNAc = target: Kdn(a2-3)Gal(b1-3)GlcNAc
# How it was run: as §1
# [9] = target: Man(a1-2)Man(a1-3)[Man(a1-2)Man(a1-6)]Man
# How it was run: as §1
# Neu5Ac(a2-3)Gal = target: Neu5Ac(a2-3)Gal
# How it was run: as §1
# [10] = target: Neu5Ac(a2-3)Gal(b1-3)GalNAc6S
# How it was run: as §1
# [11] = target: Neu5Ac(a2-3)Gal(b1-4)GlcNAc(b1-2)Man
# How it was run: as §1
# [12] = target: Neu5Ac(a2-3)Gal(b1-4)GlcNAc(b1-3)Gal
# How it was run: as §1
# [13] = target: Neu5Ac(a2-3)Gal(b1-4)GlcNAc(b1-3)Gal(b1-4)GlcNAc(b1-2)Man(a1-3)[Neu5Ac(a2-3)Gal(b1-4)GlcNAc(b1-3)Gal(b1-4)GlcNAc(b1-2)Man(a1-6)]Man(b1-4)GlcNAc(b1-4)GlcNAc
# How it was run: as §1
# [14] = target: Neu5Ac(a2-3)Gal(b1-4)GlcNAc(b1-3)GalNAc
# How it was run: as §1
# [15] = target: Neu5Ac(a2-3)Gal(b1-4)GlcNAc6S
# How it was run: as §1
# [16] = target: Neu5Ac(a2-3)Gal(b1-4)[Fuc(a1-3)]GlcNAc(b1-6)[Neu5Ac(a2-3)Gal(b1-3)]GalNAc
# How it was run: as §1
# [17] = target: Neu5Ac(a2-6)Gal(b1-4)GlcNAc(b1-3)Gal(b1-4)GlcNAc(b1-3)Gal(b1-4)GlcNAc(b1-2)Man(a1-3)[Neu5Ac(a2-6)Gal(b1-4)GlcNAc(b1-3)Gal(b1-4)GlcNAc(b1-3)Gal(b1-4)GlcNAc(b1-2)Man(a1-6)]GalNAc
# How it was run: as §1
# [18] = target: Neu5Ac(a2-6)Gal(b1-4)GlcNAc6S
# How it was run: as §1
# Neu5Ac(a2-8)Neu5Ac = target: Neu5Ac(a2-8)Neu5Ac
# How it was run: as §1
# [19] = target: Neu5Ac(a2-8)Neu5Ac(a2-3)Gal(b1-4)GlcNAc
# How it was run: as §1
# [20] = target: Neu5Ac(a2-8)Neu5Ac(a2-3)[GalNAc(b1-4)]Gal(b1-4)Glc
# How it was run: as §1
binder,measurement,setting,value
B1,glycan array binding signal (z-score),Gal3S(b1-3)GalNAc,0.06
same,glycan array binding signal (z-score),Gal3S6S(b1-4)GlcNAc,-0.52
same,glycan array binding signal (z-score),Gal4S(b1-4)GlcNAc,0.061
same,glycan array binding signal (z-score),Gal6S(b1-4)GlcNAc,-0.624
same,glycan array binding signal (z-score),GalNAc(b1-3)Gal,0.001
same,glycan array binding signal (z-score),[1],0.652
same,glycan array binding signal (z-score),GalNAc6S(b1-4)GlcNAc,-0.623
same,glycan array binding signal (z-score),[2],-0.964
same,glycan array binding signal (z-score),[3],-1.19
same,glycan array binding signal (z-score),[4],-0.25
same,glycan array binding signal (z-score),[5],-0.84
same,glycan array binding signal (z-score),[6],-0.233
same,glycan array binding signal (z-score),GlcNAc(b1-3)Fuc,-0.426
same,glycan array binding signal (z-score),[7],1.62
same,glycan array binding signal (z-score),[8],-0.133
same,glycan array binding signal (z-score),Kdn(a2-3)Gal(b1-3)GlcNAc,-0.933
same,glycan array binding signal (z-score),[9],-0.889
same,glycan array binding signal (z-score),Neu5Ac(a2-3)Gal,-0.167
same,glycan array binding signal (z-score),[10],-0.287
same,glycan array binding signal (z-score),[11],1.88
same,glycan array binding signal (z-score),[12],-0.803
same,glycan array binding signal (z-score),[13],3.69
same,glycan array binding signal (z-score),[14],-0.47
same,glycan array binding signal (z-score),[15],-0.678
same,glycan array binding signal (z-score),[16],5.21
same,glycan array binding signal (z-score),[17],1.36
same,glycan array binding signal (z-score),[18],-0.165
same,glycan array binding signal (z-score),Neu5Ac(a2-8)Neu5Ac,-0.582
same,glycan array binding signal (z-score),[19],-1.25
same,glycan array binding signal (z-score),[20],-0.166
